Most compounds without a hit are left out; they make up all but 9.2% or so of the library.
Rab9 promoter act: Rab9 promoter activation | Potency, µM (highest dose often 9.22 µM), inactives show at the highest dose activation, negative = inhibition, most hits filed as activators | AID 485297 | 2.8% of 320,000 active | Huh7 Rab9 promoter-luciferase reporter, luminescence, 24 h; also: % of control where 0% means no effect; nearly all actives have a fitted effect of over 60% in size
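Measured in stably transfected Huh7 cells bearing a Rab9 promoter–luciferase construct: 24 h compound treatment at 37 °C, followed by luminescence detection.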
SMN2 splice enh: SMN2 splice variant enhancement; HEK293 SMN2-luciferase splicing reporter, luminescence, 30-36 h; Potency, µM (series often up to 46.1 µM), for the others: top-dose activity change, positive = activation, hits mostly activators; 2.8% of 210,000 active; AID 1458; also: % of control where 0% means no effect; nearly all actives have a fitted effect of over 55% in size
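HEK293 cells carry an SMN2 […]–luciferase reporter in which exon 7 inclusion puts luciferase in frame. Cells were plated 10-12 h before compound addition, then incubated 30-36 h at 37C. ONE-Glo luminescence was read; sodium butyrate at 4.5 mM final served as control.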
ELG1 genotoxic: inducers of genotoxicity in HEK293T ELG1-luciferase cells; HEK293T ELG1-luciferase reporter, luminescence, 16 h; 1.3% of 330,000 active; Potency, µM (series often up to 46 µM), for the others: top-dose activity change, positive = activation, most hits filed as activators; also: % of control where 0% means no effect; nearly all actives have a fitted effect of over 60% in size
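Quantitative HTS format in 1536-well plates. HEK293T ELG1-luciferase reporter cells receive test compound and are incubated 16 hr at 37 °C, 5% CO2; ONE-Glo added, 30 min room temperature, then luminescence read.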
ELG1 repair inh: blocks ELG1-dependent DNA repair in HEK293T cells | HEK293T ELG1-luciferase reporter, luminescence, 16 h; DNA damage induced by 5-fluorouridine | Potency, µM (series often up to 46.1 µM), inactives show at the highest dose activity change, negative = inhibition, actives largely listed as inhibitors | 2.3% of 330,000 active; also: % is scaled to controls: 0 for no effect and ±100 for the full control effect; nearly all actives have a fitted effect of over 55% in size
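HEK293T cells expressing luciferase-tagged ELG1 (2,000/well) received 5-Fluorouridine plus compound or DMSO for 16 hr at 37 °C. Luciferase was read by ONE-Glo luminescence after 30 min at room temperature.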
NPC1 promoter act: activators of NPC1 promoter; Huh7 NPC1 promoter luciferase reporter, 24 h; Potency, µM (series often up to 9.22 µM), inactives show at the highest dose activation, actives largely listed as activators; 2.4% of 320,000 active; AID 485313; also: % of control where 0% means no effect; nearly all actives have a fitted effect of over 60% in size
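Luminescence read-out of NPC1 promoter-driven luciferase in stably transfected Huh7 cells; compounds delivered in DMSO and left 24 h at 37C, 5% CO2, qHTS titration format.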
FLuc counter: firefly luciferase modulation, counter-screen for miR-21 project. P08659. purified FLuc, Km substrates, luminescence inhibition. Potency, µM (titrated, usually from 57.5 µM), inactives show at the top dose activity change, negative = inhibition, hits mostly inhibitors. 6.9% of 360,000 active;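 also: plate controls were vehicle for no effect and reference inhibitor for full effect; nearly all actives have a fitted effect of over 55% in size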
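Purified P. pyralis luciferase, 10 nM final, with Km-level 10 uM D-luciferin and 10 uM ATP in 50 mM Tris acetate pH 7.5, 10 mM Mg acetate, 0.01% Tween-20, 0.05% BSA; 6-point qHTS titration about 60 µM downward; luminescence read.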
ELG1 FLuc counter: luciferase inhibition in cell-free luciferin readout for ELG1 hits. shares compounds with ELG1 repair inh. cell-free firefly luciferase luminescence counter-screen, ViewLux. Potency, µM (highest dose often 46.1 µM), inactives show at the highest dose activity change, negative = inhibition, hits mostly inhibitors. 3% of 350 active. AID 624247; also: % is scaled to controls: 0 for no effect and ±100 for the full control effect
ELG1 Luc conf: confirmation of human ELG1-dependent DNA repair inhibitors; shares compounds with ELG1 repair inh; HEK293T ELG1-luciferase levels, luminescence; cells co-treated with 5-fluorouridine; Potency, µM (titrated, usually from 46.1 µM), inactives show at the top dose activity change, negative = inhibition, usual class: inhibitors; 68% of 670 active; also: % is scaled to controls: 0 for no effect and ±100 for the full control effect; nearly all actives have a fitted effect of over 55% in size
ELG1 MMS Luc: MMS-stimulated human ELG1 repair inhibition, confirmed; shares compounds with ELG1 repair inh; HEK293T luciferase-tagged ELG1 level, MMS stimulated; Potency, µM (highest dose often 46.1 µM), for the others: at the top dose activity change, negative = inhibition, actives largely listed as inhibitors; 53% of 670 active; AID 624249; also: % is scaled to controls: 0 for no effect and ±100 for the full control effect; nearly all actives have a fitted effect of over 60% in size
ELG1 5FU viab: confirmation of ELG1 repair inhibitors: viability with 5FU. shares compounds with ELG1 repair inh. cell viability with 5-FU, ELG1-dependent repair. Potency, µM (top dose mostly 46.1 µM), for the others: top-dose activity change, negative = viability loss, hits mostly cytotoxic. 670 tested, under 10 active. AID 624250;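 also: ELG1-luc HEK293T cells cotreated with 5-fluorouridine at 10 µM final; viability measured 16 h after compound addition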
ELG1 MMS cell: confirmation of ELG1 repair inhibitors: viability with MMS | Potency, µM (top dose mostly 46.1 µM), for inactives: top-dose activity change, negative = viability loss, usual class: cytotoxic | AID 624251 | Cell viability with MMS, ELG1-dependent DNA repair | shares compounds with ELG1 repair inh | 33% of 670 active;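 also: ELG1-luc HEK293T cells co-treated with 10 µM MMS; viability read 16 h after compound addition; % is scaled to controls: 0 for no effect and ±100 for the full control effect; nearly all actives have a fitted effect of over 60% in size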
Cell viab unstim: counter-screen for ELG1 repair inhibitors: unstimulated cell viability; 8% of 900 active; AID 624252; cell viability counter-screen, unstimulated, luminescence; shares compounds with ELG1 repair inh; Potency, µM (highest dose often 45.9 µM), without a hit: at the top dose activity change, negative = loss of viability, most hits filed as cytotoxic;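 also: compound exposure lasted 16 hours before reading; % is scaled to controls: 0 for no effect and ±100 for the full control effect; nearly all actives have a fitted effect of over 55% in size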
FLuc biochem: firefly luciferase inhibition counter-screen; shares compounds with ELG1 repair inh; purified firefly luciferase, luminescence counter-screen; Potency, µM (doses to about 57.5 µM), without a hit: top-dose activity, negative = inhibition, actives largely listed as inhibitors; 10% of 350 active; AID 624253; also: % is scaled to controls: 0 for no effect and ±100 for the full control effect
* marks the source's active call; other numbers are inactive results; ? = inconclusive; . = no result shown. Calls follow the shape of the dose curve; as a rule, active = well fitted curve in the direction sought with a large enough effect; inconclusive = small, poorly fitted or top-dose-only effect, or another doubt; inactive = no such curve, though single readings can be large; an effect the other way counts as inactive or inconclusive. Potency is read from the fitted curve at half-maximal effect.

SMILES	Rab9 promoter act	SMN2 splice enh	ELG1 genotoxic	ELG1 repair inh	NPC1 promoter act	FLuc counter	ELG1 Luc conf	ELG1 MMS Luc	ELG1 5FU viab	ELG1 MMS cell	Cell viab unstim	others
CC1CCCCC12NC(=O)N(CC(=O)NCCc1ccc(F)cc1)C2=O (configuration not stated)	-1.5%	.	0.2%	0.6%	-1.8%	-5.3%	.	.	.	.	.
COc1ccc(CCN(Cc2cccs2)S(=O)(=O)c2ccc(S(=O)(=O)N3CCCCCC3)cc2)cc1OC	-1.7%	-21.9%	-0.9%	2.91µM*	-3.8%	1.5%	?	4.45µM*	-10.3%	7.05µM*	-17.0%
O=S(=O)(NC1=NCCC1)c1cccc(NC(=S)NCCc2ccccc2)c1	-5.1%	-12.7%	-0.9%	-0.2%	-5.3%	-2.1%	.	.	.	.	.
COc1cccc(N2CCN(C(=O)c3ccccc3SCC(=O)NCc3ccco3)CC2)c1	-3.0%	.	-5.0%	?	-3.5%	-17.0%	.	.	.	.	.
CC(=O)N1c2ccc(S(=O)(=O)N3CCC(C(=O)N4CCN(c5cc(Cl)ccc5C)CC4)CC3)cc2CC1C (configuration not stated)	-4.9%	.	-13.0%	?	-5.9%	-1.5%	14.1µM*	?	4.8%	-4.1%	?	ELG1 FLuc counter=-12.9%;FLuc biochem=-13.8%
CCN(CC)c1ccc(/C=N/NC(=O)c2cc(C)nc3ccccc23)cc1	-5.4%	.	12.9%	0.0%	2.3%	?	.	.	.	.	.
COC1=C(N)C(=O)c2nc(-c3nc(C(=O)O)c(C)c(-c4ccc(OC)c(OC)c4O)c3N)ccc2C1=O	-37.5%	-100.2%	-15.8%	0.82µM*	-47.2%	-15.1%	1.12µM*	0.0397µM*	2.23µM*	0.0561µM*	1.12µM*	ELG1 FLuc counter=2.5µM*;FLuc biochem=-8.4%
COc1ccc(C(=O)N2CCc3cc(OC)c(OC)cc3C2c2ccc(OC)c(OC)c2)cc1OC (configuration not stated)	-1.0%	.	3.5%	3.66µM*	0.6%	-2.9%	?	15.4%	?	-12.8%	-19.0%
Fc1ccc(COc2ccc(Br)cc2CNCc2ccncc2)cc1	0.6%	-7.7%	-10.8%	?	-5.8%	0.6%	28.1µM*	?	-7.2%	?	?
COc1ccc(-c2noc(CCCC(=O)NC3CCCC3)n2)cc1	-26.1%	.	-6.8%	4.61µM*	-24.1%	?	?	5.6µM*	1.5%	7.05µM*	?
CC(=O)c1c(C)[nH]c(C(=O)Nc2cccc(C)c2C)c1C	0.0%	.	-4.3%	?	-1.2%	-1.0%	.	.	.	.	.
COc1ccc(OC)c(C2=C/C(=C/c3ccccn3)C(=O)O2)c1	0.2%	-4.8%	14.3%	9.1%	-1.0%	3.7%	.	.	.	.	.
NC(=O)c1ccc(NC(=O)COC(=O)CCC(=O)c2ccc(Cl)cc2)cc1	1.9%	3.1%	1.2%	7.2%	-2.3%	-5.3%	.	.	.	.	.
Cc1oc(-c2ccc(Cl)cc2)nc1CN1CCC(C(=O)NCCCN2CCCC(C)C2)CC1 (configuration not stated)	-8.0%	.	11.7%	6.2%	0.1%	-1.4%	.	.	.	.	.
c1ccc(Cn2nnnc2C(c2cccnc2)N2CCN(C3CCCCC3)CC2)cc1 (configuration not stated)	-2.0%	19.2%	-5.0%	3.26µM*	10.9%	-6.9%	?	?	2.1%	-1.9%	-13.3%
CCOC(=O)Cn1c(=NC(=O)C(C)C)sc2c(C)cc(C)cc21	-0.7%	.	-5.8%	3.26µM*	7.1%	?	14.1µM*	-3.0%	8.3%	?	?
COc1ccc(NC(=O)c2nnn(Cc3ccccc3C)c2N)c(OC)c1	.	-12.3%	.	.	.	-1.7%	.	.	.	.	.
Nc1n[nH]c(-c2ccc(F)cc2)n1	-3.8%	13.6%	4.9%	26.1%	-2.8%	5.7%	.	.	.	.	.
O=S(=O)(NCc1cccs1)c1ccccc1Cl	-7.2%	.	1.3%	1.2%	-0.3%	5.8%	.	.	.	.	.
O=C(Nc1ccc(O)c(-c2nc3ccccc3o2)c1)c1ccco1	.	8.0%	.	.	.	0.0%	.	.	.	.	.
NNC(=O)c1oc2nc(-c3ccco3)cc(-c3ccco3)c2c1N	1.5%	.	-10.6%	?	-5.0%	0.3%	.	.	.	.	.
COc1ccc2c(C)cc(SCC(=O)N3CCOCC3)nc2c1	5.7%	-14.3%	2.6%	-10.7%	-2.5%	5.1%	.	.	.	.	?	ELG1 FLuc counter=141.5%;FLuc biochem=?
COc1cccc(N2C(=O)C(c3ccccc3)=C(c3nc4ccccc4s3)C2NC(C)=O)c1 (configuration not stated)	-4.0%	24.8%	-1.1%	2.31µM*	-3.6%	6.1%	3.15µM*	2.6%	?	-2.0%	-3.2%	ELG1 FLuc counter=3.2%;FLuc biochem=-15.9%
O=C(OCCc1cc2ccccc2c(=O)o1)c1ccccc1C(F)(F)F	1.3%	.	-0.5%	?	-7.8%	-18.8%	.	.	.	.	.
O=C(Nc1ccc(N2CCOCC2)cc1)c1cccc(S(=O)(=O)N2CCCCCC2)c1	-13.6%	-44.6%	-2.4%	3.26µM*	-8.9%	-7.8%	?	7.91µM*	-0.6%	7.91µM*	?
CCCC(=O)Nc1ccccc1NC(=O)c1ccc(OC(C)=O)cc1	-4.6%	4.1%	-8.0%	0.4%	-1.9%	0.6%	.	.	.	.	.

Screening results from PubChem.
